Test results reported in PubChem BioAssay AID1159580 (chemical genetic matrix, 2015).
Out of some 5,500 compounds screened, about 2,000 (36%) were called active. Another 18% or so got no clear call; they are omitted. Rule as the data show it: active = normalized growth mostly below about 0.91 (no sharp cut-off); inconclusive = no clear call, values can overlap the other calls; inactive = mostly above about 0.92. This is one part of the list.

Experiment: chemical genetic growth profiling, strain panel (AID 1159580);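 also: tested at 20 µM; growth read once vehicle control cultures reached saturation at 30 °C; 1 = growth at the plate median or of vehicle wells; lower values mean less growth of the strain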
Conditions: S. cerevisiae deletion strains, growth OD

Measured: normalized growth

O=C(N/N=C\c1cc(Br)ccc1O)c1ccccc1Oc1ccccc1
inactive: locus YAR019C, strain CDC15, active compounds read low 0.963 | locus YBL105C, strain PKC1, active compounds read low 0.976 | locus YBR135W, strain CKS1, active compounds read low 0.981 | locus YBR136W, strain MEC1, active compounds read low 0.963 | locus YBR160W, strain CDC28, active compounds read low 0.973 | locus YDL017W, strain CDC7, active compounds read low 0.969 | locus YDL028C, strain MPS1, active compounds read low 0.96 | locus YDL101C, strain DUN1, active compounds read low 0.97 | locus YDL108W, strain KIN28, active compounds read low 0.971 | locus YDL132W, strain cdc53, active compounds read low 0.966 | locus YDL214C, strain PRR2, active compounds read low 0.932 | locus YDR052C, strain DBF4, active compounds read low 0.97 | locus YDR054C, strain cdc34, active compounds read low 0.968 | locus YDR226W, strain ADK1, active compounds read low 0.972 | locus YDR477W, strain SNF1, active compounds read low 0.943 | locus YER123W, strain YCK3, active compounds read low 0.879 | locus YER133W, strain GLC7, active compounds read low 0.955 | locus YFL009W, strain cdc4, active compounds read low 0.964 | locus YFL029C, strain CAK1, active compounds read low 0.953 | locus YFR003C, strain YPI1, active compounds read low 0.969 | locus YFR019W, strain FAB1, active compounds read low 0.953 | locus YFR028C, strain CDC14, active compounds read low 0.965 | locus YGR040W, strain KSS1, active compounds read low 0.942 | locus YGR052W, strain FMP48, active compounds read low 0.954 | locus YGR092W, strain DBF2, active compounds read low 0.914 | locus YHR030C, strain SLT2, active compounds read low 0.854 | locus YHR079C, strain IRE1, active compounds read low 0.885 | locus YHR082C, strain KSP1, active compounds read low 0.924 | locus YHR205W, strain SCH9, active compounds read low 0.838 | locus YIL147C, strain SLN1, active compounds read low 0.949 | locus YJL095W, strain BCK1, active compounds read low 0.846 | locus YJL128C, strain PBS2, active compounds read low 0.928 | locus YJL157C, strain FAR1, active compounds read low 0.955 | locus YJR016C, strain ILV3, active compounds read low 0.979 | locus YJR066W, strain TOR1 (second series), active compounds read low 0.901 | locus YJR066W, strain TOR1, active compounds read low 0.953 | locus YKL048C, strain ELM1, active compounds read low 0.915 | locus YKL067W, strain YNK1, active compounds read low 0.923 | locus YKL101W, strain HSL1, active compounds read low 0.89 | locus YKL193C, strain SDS22, active compounds read low 0.972 | locus YKL203C, strain TOR2, active compounds read low 1 | locus YLR133W, strain CKI1, active compounds read low 0.916 | locus YLR403W, strain SFP1, active compounds read low 0.927 | locus YML070W, strain DAK1, active compounds read low 0.888 | locus YMR001C, strain CDC5, active compounds read low 0.972 | locus YMR205C, strain PFK2 (second series), active compounds read low 0.919 | locus YMR277W, strain FCP1, active compounds read low 0.98 | locus YNL006W, strain LST8, active compounds read low 0.977 | locus YNL020C, strain ARK1, active compounds read low 0.935 | locus YNL161W, strain CBK1, active compounds read low 0.982 | locus YNL183C, strain NPR1, active compounds read low 0.883 | locus YNL207W, strain RIO2, active compounds read low 0.976 | locus YNL222W, strain SSU72, active compounds read low 0.969 | locus YNL307C, strain MCK1 (second series), active compounds read low 0.912 | locus YOL078W, strain AVO1, active compounds read low 0.98 | locus YOL136C, strain PFK27, active compounds read low 0.909 | locus YOR061W, strain CKA2, active compounds read low 0.939 | locus YOR119C, strain RIO1, active compounds read low 0.97 | locus YOR231W, strain MKK1, active compounds read low 0.892 | locus YOR329C, strain SCD5, active compounds read low 0.968 | locus YPL031C, strain PHO85, active compounds read low 0.94 | locus YPL153C, strain RAD53, active compounds read low 0.934 | locus YPL204W, strain HRR25, active compounds read low 0.94 | locus YPL209C, strain IPL1, active compounds read low 0.974 | locus YPR025C, strain CCL1, active compounds read low 0.969 | locus YPR106W, strain ISR1, active compounds read low 0.976 | locus YPR111W, strain DBF20, active compounds read low 0.947 | strain NNK1, active compounds read low 0.959 | strain TSCII, active compounds read low 0.972
active: locus YLR113W, strain HOG1, active compounds read low 0.694 | locus YPL256C, strain CLN2, active compounds read low 0.764
